From PubChem BioAssay AID1159580 (chemical genetic matrix, 2015)
“And” between values parts separate entries of the source, which are not always exact repeats. Equal entries are not always repeated. The campaign covered roughly 5,500 compounds. About 2,000 (36%) were called active. Roughly 18% stayed inconclusive and do not appear here. The list shows a part of the results. A number with no mark means an inactive call. Rule as the data show it: active = normalized growth mostly below about 0.91 (no sharp cut-off); inconclusive = no clear call, values can overlap the other calls; inactive = mostly above about 0.92.

Assay: chemical genetic growth profiling, strain panel (AID 1159580);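 also: tested at 20 µM; growth read once vehicle control cultures reached saturation at 30 °C; 1 = growth at the plate median or of vehicle wells; lower values mean less growth of the strain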
Details: S. cerevisiae deletion strains, growth OD

With `C[C@@H]1CC[C@H]2[C@@H](C)C(=O)O[C@@H]3O[C@@]4(C)CC[C@@H]1[C@]32OO4` the normalized growth (locus YAL013W, strain DEP1, active compounds read low) was 0.924, the normalized growth (locus YAL021C, strain ccr4, active compounds read low) was 0.741 (active) and the normalized growth (locus YAL026C, strain drs2, active compounds read low) was 0.824 (active). The normalized growth (locus YAL030W, strain snc1, active compounds read low) was 0.89 (active), the normalized growth (locus YBL061C, strain skt5, active compounds read low) was 0.903 (active) and the normalized growth (locus YBR009C, strain hhf1, active compounds read low) was 0.788 (active). The normalized growth (locus YBR021W, strain FUR4, active compounds read low) was 0.948, the normalized growth (locus YBR023C, strain chs3, active compounds read low) was 0.906 (active) and the normalized growth (locus YBR171W, strain sec66, active compounds read low) was 0.889 (active). For the same compound, the normalized growth (locus YBR229C, strain ROT2, active compounds read low) was 0.942, the normalized growth (locus YBR231C, strain swc5, active compounds read low) was 0.713 (active) and the normalized growth (locus YBR279W, strain paf1, active compounds read low) was 0.864 (active). For the same compound, the normalized growth (locus YCL011C, strain gbp2, active compounds read low) was 0.869 (active), the normalized growth (locus YCL016C, strain dcc1, active compounds read low) was 0.837 (active) and the normalized growth (locus YCL029C, strain bik1, active compounds read low) was 0.887 (active). For the same compound, the normalized growth (locus YCL069W, strain vba3, active compounds read low) was 0.924 (active), the normalized growth (locus YCR088W, strain abp1, active compounds read low) was 0.921 (active) and the normalized growth (locus YDL005C, strain med2, active compounds read low) was 0.967. For the same compound, the normalized growth (locus YDL035C, strain GPR1, active compounds read low) was 0.825 (active), the normalized growth (locus YDL040C, strain nat1, active compounds read low) was 0.949 and the normalized growth (locus YDL074C, strain BRE1, active compounds read low) was 0.83. The normalized growth (locus YDL101C, strain DUN1, active compounds read low) was 0.913, the normalized growth (locus YDL134C, strain PPH21, active compounds read low) was 0.818 (active) and the normalized growth (locus YDL185W, strain tfp1, active compounds read low) was 0.875 (active). For the same compound, the normalized growth (locus YDL192W, strain arf1, active compounds read low) was 0.867 (active), the normalized growth (locus YDR001C, strain nth1, active compounds read low) was 0.932 and the normalized growth (locus YDR069C, strain doa4, active compounds read low) was 0.872 (active). The normalized growth (locus YDR101C, strain arx1, active compounds read low) was 0.887 (active), the normalized growth (locus YDR137W, strain rgp1, active compounds read low) was 0.388 (active) and the normalized growth (locus YDR150W, strain NUM1, active compounds read low) was 0.899 (active). For the same compound, the normalized growth (locus YDR159W, strain sac3, active compounds read low) was 0.595 (active), the normalized growth (locus YDR162C, strain NBP2, active compounds read low) was 0.817 (active) and the normalized growth (locus YDR195W, strain ref2) was 0.956. The normalized growth (locus YDR297W, strain sur2, active compounds read low) was 0.893 (active), the normalized growth (locus YDR318W, strain mcm21, active compounds read low) was 0.841 (active) and the normalized growth (locus YDR334W, strain swr1, active compounds read low) was 0.917. For the same compound, the normalized growth (locus YDR335W, strain msn5, active compounds read low) was 0.853 (active), the normalized growth (locus YDR388W, active compounds read low) was 0.868 (active) and the normalized growth (locus YDR392W, strain spt3, active compounds read low) was 0.374 (active). The normalized growth (locus YDR502C, strain sam2, active compounds read low) was 0.815 (active), the normalized growth (locus YEL003W, strain gim4, active compounds read low) was 0.808 (active) and the normalized growth (locus YEL037C, strain rad23, active compounds read low) was 0.915 (active). For the same compound, the normalized growth (locus YEL061C, strain CIN8 (second series), active compounds read low) was 0.889 (active), the normalized growth (locus YEL061C, strain CIN8, active compounds read low) was 0.891 (active) and the normalized growth (locus YER015W, strain faa2, active compounds read low) was 0.761 (active). For the same compound, the normalized growth (locus YER016W, strain bim1, active compounds read low) was 0.904 (active), the normalized growth (locus YER110C, active compounds read low) was 0.932 and the normalized growth (locus YER111C, strain swi4, active compounds read low) was 0.93. For the same compound, the normalized growth (locus YER155C, strain BEM2 (second series), active compounds read low) was 0.655 (active), the normalized growth (locus YER155C, strain BEM2, active compounds read low) was 0.922 (active) and the normalized growth (locus YER167W, strain BCK2, active compounds read low) was 0.784 (active). For the same compound, the normalized growth (locus YFR010W, strain ubp6, active compounds read low) was 0.841 (active), the normalized growth (locus YGL078C, strain dbp3, active compounds read low) was 0.939 and the normalized growth (locus YGL086W, strain mad1, active compounds read low) was 0.827 (active). For the same compound, the normalized growth (locus YGL167C, strain pmr1, active compounds read low) was 0.973, the normalized growth (locus YGL173C, strain kem1, active compounds read low) was 0.907 and the normalized growth (locus YGL227W, strain vid30, active compounds read low) was 0.95. For the same compound, the normalized growth (locus YGL240W, strain doc1, active compounds read low) was 0.757 (active), the normalized growth (locus YGL248W, strain PDE1, active compounds read low) was 0.818 (active) and the normalized growth (locus YGL253W, strain hxk2, active compounds read low) was 0.707 (active). For the same compound, the normalized growth (locus YGR078C, strain PAC10, active compounds read low) was 0.789 (active), the normalized growth (locus YGR135W, strain pre9, active compounds read low) was 0.858 (active) and the normalized growth (locus YGR252W, strain gcn5, active compounds read low) was 0.854. The normalized growth (locus YHR013C, strain ard1, active compounds read low) was 0.781 (active), the normalized growth (locus YHR027C, strain rpn1, active compounds read low) was 0.781 (active) and the normalized growth (locus YHR030C, strain SLT2, active compounds read low) was 0.837 (active) and 0.62 (active). The normalized growth (locus YHR079C, strain IRE1 (second series), active compounds read low) was 0.89 (active), the normalized growth (locus YHR079C, strain IRE1, active compounds read low) was 0.654 (active) and the normalized growth (locus YHR094C, strain hxt1, active compounds read low) was 0.94. For the same compound, the normalized growth (locus YHR129C, strain ARP1, active compounds read low) was 0.89 (active), the normalized growth (locus YHR142W, strain chs7, active compounds read low) was 0.856 (active) and the normalized growth (locus YHR200W, strain rpn10, active compounds read low) was 0.851 (active). For the same compound, the normalized growth (locus YIL066C, strain RNR3, active compounds read low) was 0.805 (active), the normalized growth (locus YIL073C, strain SPO22, active compounds read low) was 0.741 and the normalized growth (locus YIL125W, strain kgd1, active compounds read low) was 0.893 (active). For the same compound, the normalized growth (locus YIR030C, strain dcg1, active compounds read low) was 0.918 (active), the normalized growth (locus YJL092W, strain hpr5, active compounds read low) was 0.859 (active) and the normalized growth (locus YJL095W, strain BCK1 (second series), active compounds read low) was 0.798 (active). For the same compound, the normalized growth (locus YJL095W, strain BCK1, active compounds read low) was 0.625 (active) and 0.71 (active), the normalized growth (locus YJL115W, strain asf1, active compounds read low) was 0.861 (active) and the normalized growth (locus YJL129C, strain trk1, active compounds read low) was 0.703 (active). The normalized growth (locus YJL134W, strain LCB3, active compounds read low) was 0.927 (active), the normalized growth (locus YJL154C, strain vps35, active compounds read low) was 0.928 and the normalized growth (locus YJL164C, strain tpk1, active compounds read low) was 0.871 (active). For the same compound, the normalized growth (locus YJL166W, strain qcr8, active compounds read low) was 0.813 (active), the normalized growth (locus YJL168C, strain set2, active compounds read low) was 0.915 (active) and the normalized growth (locus YJL187C, strain SWE1 (second series), active compounds read low) was 0.843 (active). The normalized growth (locus YJR043C, strain POL32, active compounds read low) was 0.867, the normalized growth (locus YJR066W, strain TOR1, active compounds read low) was 0.738 (active) and the normalized growth (locus YJR075W, strain HOC1, active compounds read low) was 0.79 (active).
